Data published in PubChem BioAssay (NCATS).
Several values for one entry are separate records, joined by “and”; a condition that tells them apart may be missing. Equal values may be shown once. Inconclusive results are not listed. Activity calls are given as the source filed them. Unless noted, calls come from the whole dose curve; as a rule, active = well fitted curve in the direction sought with a large enough effect; inconclusive = small, poorly fitted or top-dose-only effect, or another doubt; inactive = no such curve, though single readings can be large; an effect the other way counts as inactive or inconclusive.

Key:
[1] = qHTS to identify inhibitors of the type 1 interferon - major histocompatibility complex class I in skeletal muscle: primary screen against the NCATS Mechanism Interrogation Plate v5.0 (MIPE) Libary (AID 1347411); note: nearly all actives have a fitted effect of over 65% in size;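 for activity change, negative = inhibition: plate controls were vehicle for no effect and reference inhibitor for full effect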
How it was run: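 Luminescence from CRISPR HiBit-tagged endogenous HLA-B in human myoblasts reported MHC class I level after 24 h of IFN-beta (4 ng/ml) plus compound. Compounds ran as 11-point 1:3 series, top 46 uM final.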

[2] = Primary qHTS for inhibitors of nuclear receptor binding SET domain protein 2 (NSD2) in an isogenic RCH-ACV NSD2 p.E1099K mutant (9B) (AID 1645876); note: nearly all actives have a fitted effect of over 70% in size
[3] = Primary qHTS for inhibitors of nuclear receptor binding SET domain protein 2 (NSD2) in an RCH-ACV wild type WT cells (2C) (AID 1645877); note: nearly all actives have a fitted effect of over 70% in size
[4] = molecular target: Glutathione peroxidase 1 (Homo sapiens) (UniProt P07203); experiment: Primary qHTS Assay for Inhibitors of Recombinant Selenoprotein Glutathione Peroxidase 1 (GPX1) (AID 1845191); note: nearly all actives have a fitted effect of over 65% in size
Glutathione peroxidase 1 (Homo sapiens), sequence (P07203 whole entry, looked up): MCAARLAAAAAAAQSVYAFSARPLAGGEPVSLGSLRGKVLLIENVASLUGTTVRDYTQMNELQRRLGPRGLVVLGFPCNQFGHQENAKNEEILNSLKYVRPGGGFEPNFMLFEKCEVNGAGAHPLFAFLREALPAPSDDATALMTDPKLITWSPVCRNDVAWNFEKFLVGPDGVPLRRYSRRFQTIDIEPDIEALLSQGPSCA
How it was run: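 GR-coupled readout: NADPH consumption tracked by fluorescence, ex 340/em 450 nm, at t=0 and after 15 min at RT. Final mix 10 nM GPX1, 1 mM GSH, 0.5 mM CHP, 0.5 mM NADPH, 100 nM GR, 0.01% BSA, following 30 min enzyme–compound preincubation.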

[5] = qHTS drug screen for cell cycle checkpoint inhibitors in PARPi-resistant BRCA-mutant ovarian cancer cell lines. (AID 1963452; calls by dose curve); conditions: PEO1/OlaR viability, CellTiter-Glo luminescence, 96 h; for Z-AUC: stronger effect = lower value
How it was run: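 PEO1, PEO4 and PEO1/OlaR ovarian cancer cells, 600 per well, exposed 96 h at 37C to a dilution series. Viability read by CellTiter-Glo luminescence, normalized to DMSO and empty wells; activity summarized as Z-AUC.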

[6] = qHTS assay to identify inhibitors of the type 1 interferon - major histocompatibility complex class I in skeletal muscle: Counter screen cell viability and HiBit confirmation (AID 1347412); conditions: iHSKM muscle cells + IFN-b, HiBiT or CellTiter-Glo, 24 h; for activity change, negative = inhibition: at 45.9 µM (top of the series); for activity change, negative = inhibition: % is set by controls: 0 for no effect and ±100 for the full control effect; for all read-outs here: nearly all actives have a fitted effect of over 60% in size
How it was run: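 Luminescence read-out: Nano-Glo HiBiT lytic signal from C-terminally HiBiT-tagged HLA-B in CRISPR-edited human myoblasts, plus CellTiter Glo ATP as viability counter screen. IFN-beta 4.0 ng/ml; 24 hrs treatment at 37 C, 5% CO2.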

[7] = molecular target: Phospholipid hydroperoxide glutathione peroxidase GPX4 (Homo sapiens) (UniProt P36969); experiment: Primary qHTS Assay for Inhibitors of Recombinant Selenoprotein Glutathione Peroxidase 4 (GPX4) (AID 1845192); conditions: outcome: dose series up to 50 µM unless noted; note: nearly all actives have a fitted effect of over 65% in size; for activity change, negative = inhibition: % is set by controls: 0 for no effect and ±100 for the full control effect
Phospholipid hydroperoxide glutathione peroxidase GPX4 (Homo sapiens), sequence (P36969 whole entry, looked up): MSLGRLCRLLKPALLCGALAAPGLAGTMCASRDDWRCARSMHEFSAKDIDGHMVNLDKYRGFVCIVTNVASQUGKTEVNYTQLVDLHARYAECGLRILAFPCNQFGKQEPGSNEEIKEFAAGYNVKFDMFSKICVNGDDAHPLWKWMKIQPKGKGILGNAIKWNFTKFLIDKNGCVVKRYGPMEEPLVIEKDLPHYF
How it was run: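 Steps: GPX4 plus compound, 30 min RT; add GR/GSH/NADPH master mix; start with cumene hydroperoxide; read 340/450 nm fluorescence at 0 and 15 min. Finals were 200 nM GPX4, 1 mM GSH, 0.5 mM CHP, 0.5 mM NADPH, 100 nM GR.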

[8] = measured here: PEO1 parental Z-AUC
Potency is the fitted concentration of half-maximal effect.

Compound	Potency [1]	Potency [2]	Potency [3]	Potency [4]	Z-AUC [5]	Z-AUC [5, 8]	Z-AUC ([5]; measured here: PEO4 Z-AUC)	Potency ([6]; HiBiT)	Potency [7]	activity change, negative = inhibition ([6]; Viability)	Potency ([6]; Viability)	activity change, negative = inhibition ([6]; HiBiT)	Potency [5]
C=CCNC1=C2CC(C)CC(OC)C(O)C(C)/C=C(\C)C(OC(N)=O)C(OC)/C=C/C=C(\C)C(=O)NC(=CC1=O)C2=O (configuration not stated)	0.0587 µM (active)	1.32 µM (active)	1.32 µM (active)	inactive	-0.25 (inactive)	-0.657	-0.0403	0.0497 µM (active)	–	–	–	–	–
Cc1[nH]c(/C=C2\C(=O)Nc3ccc(S(=O)(=O)Cc4c(Cl)cccc4Cl)cc32)c(C)c1C(=O)N1CCC[C@@H]1CN1CCCC1	5.23 µM (active)	6.61 µM (active)	5.25 µM (active)	inactive	0.541 (inactive)	0.565	0.0929	22.2 µM (active)	inactive	–	–	–	–
C[C@H](NC(=O)/C(C#N)=C/c1cccc(Br)n1)c1ccccc1	10.4 µM (active)	14.8 µM (active)	14.8 µM (active)	–	0.178 (inactive)	-0.139	-0.487	7.01 µM (active)	inactive	17% (inactive)	–	–	–
CC1(C)OC2=C(C(=O)c3ccccc3C2=O)[C@H](NCc2ccccc2)[C@@H]1O	9.3 µM (active)	7.42 µM (active)	6.61 µM (active)	inactive	0.63 (inactive)	1.22	1.45	9.91 µM (active)	inactive	–	14 µM (active)	–	–
Cc1cc(C)c(CNC(=O)c2cc(-c3ccc(N4CCN(C)CC4)nc3)cc3c2c(C)cn3C(C)C)c(=O)[nH]1	inactive	16.6 µM (active) and 18.6 µM (active)	–	inactive	-1.15 (inactive) and -0.405 (inactive)	-1.04 and 0.4	-1.52 and 0.0539	–	12.8 µM (active)	-10.1% (inactive)	–	0.953% (inactive)	–
CC(=O)c1ccc2c(c1)c1cc(C(C)=O)ccc1n2CCNC(C)C	1.47 µM (active)	0.742 µM (active)	0.662 µM (active)	–	–	-1.63	-1.42	1.11 µM (active)	–	-5.98% (inactive)	–	–	1.55 µM (active)
C[C@@H]1C[C@H](N)C[C@H](c2ccncc2NC(=O)c2ccc(F)c(-c3c(F)cccc3F)n2)C1	26.2 µM (active)	14.8 µM (active)	11.8 µM (active)	inactive	-0.973 (inactive)	-0.644	-0.817	–	inactive	-19.6% (inactive)	–	-24.5% (inactive)	–
CC(=O)c1cc2c(o1)C(=O)c1ccccc1C2=O	0.523 µM (active)	1.86 µM (active)	–	1.29 µM (active)	–	-1.52	-1.88	0.249 µM (active)	–	–	0.394 µM (active)	–	0.549 µM (active)
Cc1ccc(NC(=O)NCc2ccc3c(c2)CN(C2CCC(=O)NC2=O)C3=O)cc1Cl (configuration not stated)	0.0147 µM (active)	0.0015 µM (active)	–	inactive	-3.37 (inactive)	-3.53	-3.45	0.0079 µM (active)	inactive	-11.6% (inactive)	–	–	–
NC(=O)/C(=C/n1cnc(-c2cc(C(F)(F)F)cc(C(F)(F)F)c2)n1)c1cncnc1	3.3 µM (active)	0.417 µM (active)	0.235 µM (active)	inactive	-0.773 (inactive)	-2.06	-1.68	1.57 µM (active)	inactive	–	–	–	–
C=C1C(=O)O[C@@H]2[C@H]3C(C)=CC[C@@]34O[C@@]4(C)CC[C@@H]12	16.5 µM (active)	5.25 µM (active)	4.68 µM (active)	inactive	0.243 (inactive)	0.182	0.342	12.5 µM (active)	–	49.2% (inactive)	–	–	–
C[C@@]12C(=O)OC(=O)[C@]1(C)[C@H]1CC[C@@H]2O1	5.87 µM (active)	6.61 µM (active)	4.68 µM (active)	inactive	0.0424 (inactive)	0.505	0.28	27.9 µM (active)	inactive	–	14 µM (active)	–	–
C=C1C(=O)O[C@H]2C[C@H](C)C(/C=C/C(C)=O)=CC[C@H]12	6.58 µM (active)	1.48 µM (active)	1.32 µM (active)	inactive	0.205 (inactive)	-0.357	-0.273	3.13 µM (active)	–	64.7% (inactive)	–	–	–
COC(=O)c1ccc([C@H]2c3[nH]c4ccccc4c3C[C@H](C(=O)OC)N2C(=O)CCl)cc1	0.829 µM (active)	0.148 µM (active)	0.148 µM (active)	inactive	-1.5 (inactive)	0.403	-0.118	0.496 µM (active)	–	–	0.787 µM (active)	–	–
COC1CCC(N2C(=O)CNc3ncc(-c4ccc(C(C)(C)O)nc4)nc32)CC1 (configuration not stated)	13.1 µM (active)	3.72 µM (active)	3.72 µM (active)	–	1.16 (inactive)	0.788	0.864	11.1 µM (active)	3.21 µM (active)	-5.62% (inactive)	–	–	–
CNc1nc(-c2ccc3c(N)n[nH]c3c2)cc(N2C[C@@H](C(=O)NC3CCCCC3)CC[C@H]2C)n1	13.1 µM (active)	0.525 µM (active)	–	inactive	-1.31 (inactive)	0.449	-0.0883	31.3 µM (active)	inactive	–	–	–	–
CN(Cc1ccc(/C=C/C(=O)NO)cc1)CC12CC3CC(CC(C3)C1)C2	0.33 µM (active)	0.263 µM (active)	0.209 µM (active)	inactive	-0.476 (inactive)	-0.953	-1.12	0.351 µM (active)	inactive	-18.3% (inactive)	–	–	–
CC1=C2[N-][C@H]([C@H](CC(N)=O)[C@@]2(C)CCC(=O)NC[C@@H](C)OP(=O)([O-])O[C@H]2[C@@H](O)[C@@H](n3cnc4cc(C)c(C)cc43)O[C@@H]2CO)[C@]2(C)N=C(C(C)=C3N=C(C=C4N=C1[C@@H](CCC(N)=O)C4(C)C)[C@@H](CCC(N)=O)[C@]3(C)CC(N)=O)[C@@H](CCC(N)=O)[C@]2(C)CC(N)=O.O.[Co+2]	8.29 µM (active)	inactive	–	inactive	-0.864 (inactive)	0.932	0.294	14 µM (active)	inactive	-18.1% (inactive)	–	–	–
